# Results published in paper PMC5540273 (PLoS ONE, 2017).
# Assays:
# Details in all cases: concentration: 1 μM,replicates: in singlicate; n = 1
# DYRK1B = tested on: DYRK1B
# DYRK2 = tested on: DYRK2
# EGFR = tested on: EGFR
# EIF2AK1 = tested on: EIF2AK1
# EPHA1 = tested on: EPHA1
# EPHA2 = tested on: EPHA2
# EPHA3 = tested on: EPHA3
# EPHA4 = tested on: EPHA4
# EPHA5 = tested on: EPHA5
# EPHA6 = tested on: EPHA6
# EPHA7 = tested on: EPHA7
# EPHA8 = tested on: EPHA8
# EPHB1 = tested on: EPHB1
# EPHB2 = tested on: EPHB2
# EPHB3 = tested on: EPHB3
# EPHB4 = tested on: EPHB4
# EPHB6 = tested on: EPHB6
# ERBB2 = tested on: ERBB2
# ERBB3 = tested on: ERBB3
# ERBB4 = tested on: ERBB4
# 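Also: KINOMEscan kinase panel screen.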
Compound,%Inh (DYRK1B) [%],%Inh (DYRK2) [%],%Inh (EGFR) [%],%Inh (EIF2AK1) [%],%Inh (EPHA1) [%],%Inh (EPHA2) [%],%Inh (EPHA3) [%],%Inh (EPHA4) [%],%Inh (EPHA5) [%],%Inh (EPHA6) [%],%Inh (EPHA7) [%],%Inh (EPHA8) [%],%Inh (EPHB1) [%],%Inh (EPHB2) [%],%Inh (EPHB3) [%],%Inh (EPHB4) [%],%Inh (EPHB6) [%],%Inh (ERBB2) [%],%Inh (ERBB3) [%],%Inh (ERBB4) [%]
CC(=O)Nc1ccc(-c2cc3ncnc(SCC(=O)O)c3s2)cc1,22,39,2,0,28,0,0,19,7,22,0,0,0,10,22,23,84,6,8,3
FC(F)(F)c1cc(Br)cc(Nc2nccc(-c3cnn4ncccc34)n2)c1 [GW810578],98.3,47,16,0,11,0,7,15,26,18,0,0,0,9,17,0,48,0,1,0
CC(C)S(=O)(=O)N1CCN(Cc2ccc3c(c2)nc(NC(=O)c2ccsc2)n3C[C@H](O)c2ccccc2)CC1 [GW635815],70,21,20,1,0,0,11,15,0,7,10,19,35,16,15,14,0,0,0,0
CS(=O)c1ccc(-c2coc3ccc(-c4n[nH]c(=O)o4)cc23)cc1 (stereo not drawn),68,10,0,3,0,0,0,0,0,0,0,0,0,12,0,0,25,0,13,5
Cc1ccc(C(=O)Nc2ccc(Oc3ccc4nc(NC(=O)C5CC5)cn4c3)c(F)c2)c(=O)n1-c1ccccc1,39,0,0,0,91.8,98.5,49,90.1,45,95.4,74,99.8,83,94.8,11,75,99.1,30,43,3
CC(C)c1nc(-c2cccc(NS(=O)(=O)c3ccccc3)c2)c(-c2ccnc(Nc3ccc4c(c3)CN(C)CC4)n2)s1 [GSK1649598],20,23,84,95.1,93.2,33,44,21,0,66,13,80,34,0,0,11,98.5,86,97.7,98.8
COC(=O)c1cccc(NC(=O)NC2CCN(c3ccnc(Nc4cc(OC)c(OC)c(OC)c4)n3)C2)c1 (stereo not drawn) [GSK1379767],15,2,33,0,0,16,15,6,0,0,4,7,10,0,8,20,86,51,31,0
c1ccc(Oc2ccc(Nc3ccnc4ccc(-c5ccccn5)cc34)cc2)cc1 [GW407034],0,0,82,0,31,13,0,7,90.6,2,0,14,0,5,1,13,49,90.3,89,88
CN(c1ccccc1CNc1nc(Nc2ccc3c(c2)CC(=O)N3)ncc1C(F)(F)F)S(C)(=O)=O,30,1,0,0,12,4,0,2,6,34,61,0,11,4,0,0,38,0,0,0
CCN1CCN(CCCC(=O)Nc2n[nH]c3nc(-c4ccc(O)cc4)c(Br)cc23)CC1 [SB-731579],77,74,0,71,0,0,6,0,0,0,0,0,0,6,0,0,0,24,66,0
CN(c1cccc(CNc2nc(Nc3ccc4c(c3)CC(=O)N4)ncc2C(F)(F)F)c1)S(C)(=O)=O,57,28,3,0,3,0,22,1,0,0,33,0,20,14,1,5,56,26,0,6
CS(=O)(=O)Nc1ccc(-c2ccnc3[nH]ccc23)cc1 [GSK993273],84,44,17,1,19,0,0,20,0,6,13,18,19,6,18,0,5,15,0,0
COc1cc(Nc2nccc(N3CCC(NC(=O)c4cccc(C#N)c4)C3)n2)cc(OC)c1OC (stereo not drawn) [GSK1379751],15,0,29,0,11,2,0,4,0,0,0,0,4,0,8,19,86,41,16,31
O=C(NOCC1CC1)c1cc(Br)c(F)c(F)c1Nc1ccc(I)cc1Cl,17,0,0,0,0,0,0,0,0,0,0,0,5,5,0,0,0,44,0,0
Cc1ccn2nc(-c3ccc(F)cc3)c(-c3ccncc3)c2c1.Cl [GW457859],10,0,49,8,2,83,19,0,0,4,0,0,0,0,2,3,8,64,24,32
C[C@@H](Oc1cc(-n2cnc3cc(-c4ccncc4)ccc32)sc1C(N)=O)c1ccccc1Cl [GSK479719],18,31,28,18,0,29,100,21,0,29,8,15,9,0,18,12,0,0,0,0
O=C(Nc1ccc(Oc2ccc3nc(NC(=O)C4CC4)cn3n2)c(F)c1)c1cccn(-c2ccccc2)c1=O,30,0,13,0,51,74,0,26,11,37,0,79,39,60,6,35,77,15,30,1
CCCC(=O)Nc1n[nH]c2ncccc12 [SB-601436],0,2,11,0,8,0,0,14,0,25,0,0,0,0,12,16,0,0,0,0
